From PubChem BioAssay (NCATS)
Records with an inconclusive call do not appear. Calls of active or inactive are those of the source. The call rests on the fitted dose curve; in most records, active means well fitted inhibition curve with a large enough effect; inconclusive means small, poorly fitted or top-dose-only effect; inactive means flat fitted curve, though single readings scatter.

system: HaCat; assay: Cytotoxic Profiling of Annotated Libraries Using Quantitative High-Throughput Screening (AID 1296008); conditions: Five cell lines viability, CellTiter-Glo ATP luminescence, 48-72 h; max response: active compounds read low; further: nearly all actives have a fitted effect of over 60% in size
In short: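 Compounds were pin-transferred onto cells and incubated 48 or 72 hr at 37 degree Celsius, 95% humidity. CellTiter-Glo was added, plates sat 10 min at room temperature, then ATP-coupled luminescence was imaged as the viability read-out.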

Which outcome does the source give for `COc1ccc(-c2cnc3c(-c4cccc5ncccc45)cnn3c2)cc1` here?
The outcome was “inactive”.

`C/C=C(\C)C(=O)OC1C[C@@]2(COC(C)=O)O[C@H]2/C=C\[C@@]2(C)O[C@@H]2[C@H]2OC(=O)C(COC(C)=O)=C12` (stereo not given in full) was tested. Which outcome did it give?
The outcome was “inactive”.

How did the outcome turn out when `COc1ccc(NC(=O)c2ccc(-c3ccc(C(=N)N)cc3C)cc2)cc1N1CCN(C)CC1` was run?
The outcome was “inactive”.

With `C=C1CCCC2(C)CCC(C(C)(C)OC3OC(C)C(O)C(O)C3OC(=O)/C(C)=C\C)CC12` (stereo not given) as the compound, how does the outcome read?
Its outcome is “inactive”.

With `C=C(CCC1C(C)(O)CCC2C(C)(C)C(O)CCC12C)C(O)CO` (stereo not given) as the compound, how does the outcome read?
The outcome was “inactive”.

`O=C(Nc1ccccc1C(=O)Nc1ccc(CCO)cc1)c1ccc([N+](=O)[O-])cc1` was tested. Which outcome did it give?
Its outcome is “inactive”.

For `O=C([C@@H](Cc1cccc(C(F)(F)F)c1)NS(=O)(=O)c1cc(F)c2c(c1)CCNC2)N1CCCC1`, which outcome is on record?
Its outcome is “inactive”.

Which outcome does the source give for `COC(=O)c1ccc2c(c1)[nH]c1ncnc(NCCCN3CCCCC3)c12` here?
Its outcome is “inactive”.

With `CC[C@H](C)/C=C(C)/C=C/C1=CC2=C(Cl)C(=O)[C@](C)(O)[C@H](OC(C)=O)[C@H]2CO1` as the compound, how does the outcome read?
The outcome was “inactive”.

For `O=C(Nc1ccc(N(Cc2ccsc2)C(=O)Cn2nnc3ccccc32)cc1)C1CC1`, which outcome is on record?
Its outcome is “inactive”.

Which outcome does the source give for `C/C=C(/C)C(=O)OC1C=C2C3C(C)C(C)C(OC(=O)C(C)C(C)O)CC3(C)CCC2(C)C2(C)CC(OC(C)=O)C3C(C)(C)C(O)C(=O)CC3(C)C12` (stereo not given) here?
Its outcome is “inactive”.

Which outcome does the source give for `CC(=O)NC[C@H]1CN(c2ccc(N3CCSCC3)c(F)c2)C(=O)O1` here?
The outcome was “inactive”.

How did the outcome turn out when `Cc1ccc(OC[C@H](O)[C@H](C)NC(C)C)c2c1CCC2` was run?
Its outcome is “inactive”.

How did the outcome turn out when `O=C(NCC1CCN(Cc2cccc(Cl)c2)CC1)[C@@H]1CCCN(c2ncnc3c2nc2n3CCCC2)C1` was run?
The outcome was “inactive”.

Which outcome does the source give for `CNCCC(c1cccs1)c1ccc(O)c2ccccc12` (stereo not given) here?
The outcome was “inactive”.

For `CCC/C=C/C(=O)O[C@H]1CC(C)(C)CC2[C@@]13[C@H](O)C[C@]1(C)[C@@]2(CCC2[C@@]4(C)CC[C@H](O[C@@H]5O[C@H](C(=O)O)[C@@H](O)[C@H](O[C@@H]6O[C@H](CO)[C@H](O)[C@H](O)[C@H]6O[C@@H]6O[C@@H](C)[C@H](O)[C@@H](O)[C@H]6O[C@@H]6OC[C@](O)(CO)[C@H]6O)[C@H]5O[C@@H]5O[C@H](CO)[C@H](O)[C@H](O)[C@H]5O)C(C)(C)C4CC[C@]21C)O[C@H]3O` (stereo not given in full), which outcome is on record?
Its outcome is “inactive”.

How did the outcome turn out when `C=C1CC2OC(=O)C(=C)C2C(O)/C=C(\C)CCC1O` (stereo not given) was run?
The outcome was “inactive”.

`C[C@@H](NC(=O)c1ccc(C#Cc2cccc(F)c2)cn1)C(C)(C)O` was tested. Which outcome did it give?
Its outcome is “inactive”.

Which outcome does the source give for `CN(C)CCOc1cc(NS(=O)(=O)c2c(Cl)cc(C(F)(F)F)cc2Cl)ccc1Cl` here?
Its outcome is “inactive”.

`CC(=O)O[C@@H]1CC[C@@]2(C)[C@H](CC[C@@H]3[C@@H]2C[C@H](OC(C)=O)[C@]2(C)[C@@H](C(C)=O)CC[C@@H]32)C1` was tested. Which outcome did it give?
Its outcome is “inactive”.

With `CC1=C2C[C@@]3(C)C(CCC[C@@H]3C)C(O)C2OC1=O` (stereo not given in full) as the compound, how does the outcome read?
Its outcome is “inactive”.

`CNCCCC1(c2ccccc2)OC(C)(C)c2ccccc21` (stereo not given) was tested. Which outcome did it give?
Its outcome is “inactive”.

`O=S1(=O)CCN(Cc2cc(NCC3CCOCC3)c3[nH]c(-c4ccccc4)cc3c2)CC1` was tested. Which outcome did it give?
Its outcome is “inactive”.

For `CCCNCCc1ccc(NS(=O)(=O)c2ccc(OC(F)(F)F)cc2)cc1`, which outcome is on record?
Its outcome is “inactive”.

Which outcome does the source give for `CC(=O)OCC(=O)[C@@]12O[C@@H]1C[C@H]1[C@@H]3CC=C4C[C@@H](O)CC[C@]4(C)[C@H]3CC[C@@]12C` here?
Its outcome is “inactive”.

With `CC#CCn1c(N2CCCC(N)C2)nc2c1c(=O)n(Cc1nc(C)c3ccccc3n1)c(=O)n2C` (stereo not given) as the compound, how does the outcome read?
Its outcome is “inactive”.

For `COc1ccc2c(NC(=O)Nc3cccc(C(F)(F)F)n3)ccnc2c1`, which outcome is on record?
The outcome was “inactive”.

Which outcome does the source give for `CC(C)(C)c1ccc(C(=O)Nc2cn3cc(-n4ccnc4)ccc3n2)cc1` here?
The outcome was “inactive”.

`CCOC(=O)N1CCC(N2CCC[C@@H](NC(=O)c3ccccc3C)C2)CC1` was tested. Which outcome did it give?
The outcome was “inactive”.

`Cc1nc(C(=O)N2CCC[C@H]2Cc2nnc(-c3ccccc3)o2)c(-c2ccccc2F)s1` was tested. Which outcome did it give?
Its outcome is “inactive”.

Which outcome does the source give for `CC(=O)c1c(C)cc2cccc(O)c2c1O[C@@H]1O[C@H](CO)[C@@H](O)[C@H](O)[C@H]1O` here?
The outcome was “inactive”.

For `CCCn1cc2c(nc(NC(=O)Nc3ccc(OC)cc3)n3nc(-c4ccco4)nc23)n1`, which outcome is on record?
The outcome was “inactive”.

With `O=C(O)c1cc(N(Cc2ccc(C3CCCCC3)cc2)C(=O)c2ccc(Oc3ccccc3)cc2)ccc1O` as the compound, how does the outcome read?
The outcome was “inactive”.

Which outcome does the source give for `COc1cc2nc(N3CCN(C(=O)COc4c(OC)cccc4C(C)C)CC3)nc(N)c2cc1OC` here?
The outcome was “inactive”.

`CC(=O)C=C=C1C(C)(C)CC(O)CC1(C)O[C@@H]1O[C@H](CO[C@H]2OC[C@](O)(CO)[C@H]2O)[C@@H](O)[C@H](O)[C@H]1O` (stereo not given in full) was tested. Which outcome did it give?
The outcome was “inactive”.
